Assay results published in the supplement of paper PMC10849652.
About 7,900 targets were measured; listed, in parts, are those with a hit and a random draw of the rest. About 0.6% of all pairs of compound and target were hits. Values without a mark were called inactive.

Legend:
Assay in all cases: log2 fold change, soluble protein after heating vs DMSO (PISA); higher = thermal stabilisation; K562 cells, 10 uM, 30 min; active = over 0.2 and 3.5 SD of the protein, either way, in both replicates (recomputed)
[1] = compound: C#Cc1cccc(Nc2ncnc3cc(OCCOC)c(OCCOC)cc23)c1 [erlotinib]
Method in brief: (§1)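 Values are thermal stability changes relative to control samples and are taken from duplicates. They are stated as log2 fold changes. Before quantification by TMTpro 16plex LC-MS/MS with equalised channel sums, K562 cells at 2×10^6 cells/mL were treated with 10 μM compound for 30 min, heated in aliquots for 3 min across 48°C-58°C, pooled, extracted in PBS with 0.5% NP-40 at 4°C, and centrifuged at 21,000xg for 90 min to give the soluble supernatant.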

[2] = compound: C/C(=N\NC(=O)C1=CC(=CC=C1)S(=O)(=O)N2CCOCC2)/C3=C(C=CC(=C3)Cl)O
Method in brief: as §1

[3] = compound: C1=CC(=C(C=C1Cl)C2=NC3=NC=CN=C3C(=N2)NC4=CC=NC=C4)F
Method in brief: as §1

[4] = compound: C1=CC(=CC=C1C2=NC3=C(N2)C=C(C=C3)C(=O)N)OC4=CC=C(C=C4)Cl
Method in brief: as §1

[5] = compound: C1=CC2=C(C=CC(=C2)/C=C\3/C(=O)NC(=NCC4=CC=CS4)S3)N=C1
Method in brief: as §1

[6] = compound: C1=CC2=NC=CN=C2C=C1/C=C/3\C(=O)NC(=O)S3
Method in brief: as §1

[7] = compound: C1=CC=C(C=C1)C2=NC(=C(N2)C3=CC=NC=C3)C4=CC(=C(C=C4)Cl)O
Method in brief: as §1

[8] = compound: C1=CC=C2C(=C1)C3=NNC4=CC=CC(=C43)C2=O
Method in brief: as §1

[9] = compound: C1CCN(C1)C(=O)NC2=CC=CC(=C2)NC3=NC=C(C(=N3)NCCC4=CN=CN4)Br
Method in brief: as §1

[10] = compound: C1CN(CCC1(CC2=CC=C(C=C2)Cl)N)C3=NC=NC4=C3C=CN4
Method in brief: as §1

[11] = compound: C1COCCN1CCN2C3=CC=CC=C3N=C2NC(=O)C4=CC(=CC=C4)[N+](=O)[O-] [IRAK-1-4 Inhibitor I]
Method in brief: as §1

[12] = compound: C=CC(=O)N1CCC[C@@H](n2nc(-c3ccc(Oc4ccccc4)cc3)c3c(N)ncnc32)C1 [ibrutinib]
Method in brief: as §1

[13] = compound: CC(=O)c1cnc2ccc(-c3cc(Cl)c(O)c(Cl)c3)nc2c1N[C@H]1CC[C@H](CN(C)C)CC1
Method in brief: as §1

[14] = compound: CC(C)(C)Cn1c(N)nc2ccc(-c3[nH]c(C(C)(C)C)nc3-c3ccc(F)cc3)nc21 [ralimetinib]
Method in brief: as §1

[15] = compound: CC(C)(O)CC(=O)NCCn1ccc2ncnc(Nc3ccc(Oc4cccc(C(F)(F)F)c4)c(Cl)c3)c21
Method in brief: as §1

[16] = compound: CC(C)C1=C2N=C(C=C(N2N=C1)NCC3=CC=CC=C3)NCCCCCCN
Method in brief: as §1

[17] = compound: CC(C)C[C@@H](C=O)NC(=O)[C@H](CC(C)C)NC(=O)[C@H](CC(C)C)NC(=O)OCc1ccccc1
Method in brief: as §1

[18] = compound: CC(C)N(C[C@H]1O[C@@H](n2cnc3c(N)ncnc32)[C@H](O)[C@@H]1O)[C@H]1C[C@@H](CCc2nc3cc(C(C)(C)C)ccc3[nH]2)C1 [pinometostat]
Method in brief: as §1

[19] = compound: CC1=C(C(CC(=O)N1)C2=CC=C(C=C2)C(F)(F)F)C(=O)NC3=C(C=C4C(=C3)C=NN4)F
Method in brief: as §1

[20] = compound: CC1=C(C2=C(C=C1)C(=O)C3=CC=CC=C3N2CCCN)C
Method in brief: as §1

Sequence of UniProt Q13111 (Q13111 whole entry, looked up): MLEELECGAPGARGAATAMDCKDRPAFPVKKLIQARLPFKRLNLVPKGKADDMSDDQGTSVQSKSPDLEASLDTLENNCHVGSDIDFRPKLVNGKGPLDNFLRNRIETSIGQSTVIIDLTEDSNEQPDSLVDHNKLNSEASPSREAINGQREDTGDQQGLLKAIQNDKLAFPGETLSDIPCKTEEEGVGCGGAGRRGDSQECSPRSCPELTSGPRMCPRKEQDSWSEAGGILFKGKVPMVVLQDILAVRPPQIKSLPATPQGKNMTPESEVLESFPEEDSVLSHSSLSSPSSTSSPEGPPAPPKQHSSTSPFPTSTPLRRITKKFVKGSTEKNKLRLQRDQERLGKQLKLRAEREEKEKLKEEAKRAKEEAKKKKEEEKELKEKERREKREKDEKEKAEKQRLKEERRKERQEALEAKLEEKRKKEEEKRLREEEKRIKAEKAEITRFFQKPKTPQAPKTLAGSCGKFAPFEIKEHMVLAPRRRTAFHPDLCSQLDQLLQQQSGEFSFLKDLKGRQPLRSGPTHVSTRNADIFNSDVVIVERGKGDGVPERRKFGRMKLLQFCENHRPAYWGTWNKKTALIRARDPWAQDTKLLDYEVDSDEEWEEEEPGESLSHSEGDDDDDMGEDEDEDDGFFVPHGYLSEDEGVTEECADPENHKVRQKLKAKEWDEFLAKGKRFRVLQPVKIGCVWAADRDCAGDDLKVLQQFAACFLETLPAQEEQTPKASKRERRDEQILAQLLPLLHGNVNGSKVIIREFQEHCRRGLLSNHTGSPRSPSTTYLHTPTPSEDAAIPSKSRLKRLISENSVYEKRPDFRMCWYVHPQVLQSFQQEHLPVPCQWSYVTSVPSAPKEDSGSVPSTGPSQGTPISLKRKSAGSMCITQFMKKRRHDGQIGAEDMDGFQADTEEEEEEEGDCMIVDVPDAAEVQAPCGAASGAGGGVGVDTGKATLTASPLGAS
Sequence of UniProt Q9H9S4 (Q9H9S4 whole entry, looked up): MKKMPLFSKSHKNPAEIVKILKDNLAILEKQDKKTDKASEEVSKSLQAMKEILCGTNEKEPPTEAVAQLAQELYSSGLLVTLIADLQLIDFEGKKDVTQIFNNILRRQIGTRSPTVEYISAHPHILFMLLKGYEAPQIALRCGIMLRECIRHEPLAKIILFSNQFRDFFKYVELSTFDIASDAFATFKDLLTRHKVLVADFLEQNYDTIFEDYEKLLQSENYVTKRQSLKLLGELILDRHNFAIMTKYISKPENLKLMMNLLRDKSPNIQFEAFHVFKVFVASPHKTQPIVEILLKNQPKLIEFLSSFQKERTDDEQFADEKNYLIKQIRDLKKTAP
Sequence of UniProt P51790 (P51790 whole entry, looked up): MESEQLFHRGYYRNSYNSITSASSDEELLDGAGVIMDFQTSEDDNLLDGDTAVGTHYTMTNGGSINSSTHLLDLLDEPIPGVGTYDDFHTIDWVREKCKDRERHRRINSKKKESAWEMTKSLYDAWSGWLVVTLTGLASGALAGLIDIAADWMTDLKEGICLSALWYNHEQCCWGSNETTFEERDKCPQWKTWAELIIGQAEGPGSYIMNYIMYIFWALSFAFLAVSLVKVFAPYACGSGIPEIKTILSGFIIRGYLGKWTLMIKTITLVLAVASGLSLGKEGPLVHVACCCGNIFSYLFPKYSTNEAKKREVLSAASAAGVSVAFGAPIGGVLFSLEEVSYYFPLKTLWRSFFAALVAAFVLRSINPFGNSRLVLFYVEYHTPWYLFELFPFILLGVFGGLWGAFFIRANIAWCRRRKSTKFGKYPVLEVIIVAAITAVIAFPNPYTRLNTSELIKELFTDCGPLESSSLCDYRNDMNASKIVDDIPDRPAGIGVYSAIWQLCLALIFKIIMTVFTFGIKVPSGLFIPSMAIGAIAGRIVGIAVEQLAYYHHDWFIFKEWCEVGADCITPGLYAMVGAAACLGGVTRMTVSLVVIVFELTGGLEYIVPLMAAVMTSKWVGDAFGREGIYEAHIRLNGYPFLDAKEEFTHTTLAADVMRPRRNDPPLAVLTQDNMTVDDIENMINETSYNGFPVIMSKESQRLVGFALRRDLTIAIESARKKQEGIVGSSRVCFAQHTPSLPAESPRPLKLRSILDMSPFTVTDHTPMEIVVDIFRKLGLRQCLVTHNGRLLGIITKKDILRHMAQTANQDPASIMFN
Sequence of UniProt O75122 (O75122 whole entry, looked up): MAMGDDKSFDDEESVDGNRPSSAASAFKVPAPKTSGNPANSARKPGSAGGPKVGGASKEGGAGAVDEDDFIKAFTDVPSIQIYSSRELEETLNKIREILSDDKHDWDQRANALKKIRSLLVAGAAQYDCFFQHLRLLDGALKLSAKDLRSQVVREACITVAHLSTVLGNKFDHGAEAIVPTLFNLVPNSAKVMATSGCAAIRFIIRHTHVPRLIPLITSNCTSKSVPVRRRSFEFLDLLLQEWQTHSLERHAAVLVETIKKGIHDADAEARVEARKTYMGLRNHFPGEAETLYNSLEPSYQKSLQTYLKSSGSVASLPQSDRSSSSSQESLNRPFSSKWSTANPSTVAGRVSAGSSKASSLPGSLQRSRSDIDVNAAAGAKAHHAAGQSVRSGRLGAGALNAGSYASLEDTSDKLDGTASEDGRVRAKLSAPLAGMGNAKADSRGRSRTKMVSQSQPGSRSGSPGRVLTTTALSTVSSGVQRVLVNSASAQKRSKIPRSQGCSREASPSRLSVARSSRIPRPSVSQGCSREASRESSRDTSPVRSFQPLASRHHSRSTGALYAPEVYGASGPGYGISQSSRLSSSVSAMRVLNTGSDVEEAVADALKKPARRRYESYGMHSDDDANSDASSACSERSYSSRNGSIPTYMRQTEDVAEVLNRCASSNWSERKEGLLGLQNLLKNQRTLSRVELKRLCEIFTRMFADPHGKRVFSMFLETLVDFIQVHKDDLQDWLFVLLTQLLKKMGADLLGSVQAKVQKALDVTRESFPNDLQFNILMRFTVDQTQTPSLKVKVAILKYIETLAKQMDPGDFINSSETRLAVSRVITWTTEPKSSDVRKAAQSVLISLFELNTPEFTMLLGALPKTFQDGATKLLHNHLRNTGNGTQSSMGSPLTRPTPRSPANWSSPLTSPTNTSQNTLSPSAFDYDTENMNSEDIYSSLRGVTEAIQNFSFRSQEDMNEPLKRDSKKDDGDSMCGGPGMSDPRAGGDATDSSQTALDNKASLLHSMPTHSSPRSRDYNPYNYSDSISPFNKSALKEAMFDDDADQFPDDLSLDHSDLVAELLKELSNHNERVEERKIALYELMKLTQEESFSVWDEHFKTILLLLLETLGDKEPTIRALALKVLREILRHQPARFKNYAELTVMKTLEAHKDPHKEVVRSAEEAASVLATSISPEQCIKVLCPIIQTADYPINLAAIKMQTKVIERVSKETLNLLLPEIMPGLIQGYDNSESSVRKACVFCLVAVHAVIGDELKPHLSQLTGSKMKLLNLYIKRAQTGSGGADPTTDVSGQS
Sequence of UniProt Q8IUI8 (Q8IUI8 whole entry, looked up): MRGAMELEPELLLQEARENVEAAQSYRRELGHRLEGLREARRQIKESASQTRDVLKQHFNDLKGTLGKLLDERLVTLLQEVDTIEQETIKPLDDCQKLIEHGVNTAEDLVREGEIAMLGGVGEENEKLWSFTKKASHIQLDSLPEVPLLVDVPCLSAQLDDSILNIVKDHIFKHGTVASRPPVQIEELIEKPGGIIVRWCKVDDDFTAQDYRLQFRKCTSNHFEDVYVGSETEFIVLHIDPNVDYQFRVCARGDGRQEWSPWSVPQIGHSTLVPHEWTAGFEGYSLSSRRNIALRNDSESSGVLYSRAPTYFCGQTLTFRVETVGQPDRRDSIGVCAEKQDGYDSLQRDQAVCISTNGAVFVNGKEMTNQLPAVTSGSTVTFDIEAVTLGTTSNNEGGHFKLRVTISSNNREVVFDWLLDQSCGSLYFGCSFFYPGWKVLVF
Sequence of UniProt Q96KA5 (Q96KA5 whole entry, looked up): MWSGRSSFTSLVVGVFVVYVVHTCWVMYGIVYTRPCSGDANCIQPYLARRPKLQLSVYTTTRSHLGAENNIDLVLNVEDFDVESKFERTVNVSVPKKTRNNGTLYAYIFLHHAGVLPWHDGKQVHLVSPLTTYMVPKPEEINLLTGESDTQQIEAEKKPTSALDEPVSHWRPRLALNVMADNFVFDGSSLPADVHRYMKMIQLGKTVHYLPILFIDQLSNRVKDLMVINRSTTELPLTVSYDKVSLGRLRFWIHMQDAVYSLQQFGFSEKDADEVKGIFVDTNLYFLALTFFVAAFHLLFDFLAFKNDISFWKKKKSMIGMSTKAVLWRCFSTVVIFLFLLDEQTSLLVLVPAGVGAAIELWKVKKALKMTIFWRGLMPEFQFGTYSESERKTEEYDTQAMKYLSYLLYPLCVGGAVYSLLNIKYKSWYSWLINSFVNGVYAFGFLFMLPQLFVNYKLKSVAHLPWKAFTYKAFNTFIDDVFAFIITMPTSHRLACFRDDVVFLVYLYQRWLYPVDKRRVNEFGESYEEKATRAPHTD
Sequence of UniProt Q00537 (Q00537 whole entry, looked up): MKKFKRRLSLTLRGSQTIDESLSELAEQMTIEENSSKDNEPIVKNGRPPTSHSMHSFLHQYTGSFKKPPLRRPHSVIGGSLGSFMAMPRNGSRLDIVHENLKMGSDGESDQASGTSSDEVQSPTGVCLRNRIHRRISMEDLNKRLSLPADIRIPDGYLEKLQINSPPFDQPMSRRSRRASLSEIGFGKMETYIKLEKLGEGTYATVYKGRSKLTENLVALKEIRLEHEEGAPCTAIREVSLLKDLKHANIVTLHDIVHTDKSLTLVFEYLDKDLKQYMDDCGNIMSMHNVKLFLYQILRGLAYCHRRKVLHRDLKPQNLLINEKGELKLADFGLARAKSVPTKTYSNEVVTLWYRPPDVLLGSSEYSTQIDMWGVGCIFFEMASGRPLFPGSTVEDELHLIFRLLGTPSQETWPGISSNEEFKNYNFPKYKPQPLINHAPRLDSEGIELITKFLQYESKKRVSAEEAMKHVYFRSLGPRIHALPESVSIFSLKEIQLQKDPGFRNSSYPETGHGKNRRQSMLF
Sequence of UniProt Q13901 (Q13901 whole entry, looked up): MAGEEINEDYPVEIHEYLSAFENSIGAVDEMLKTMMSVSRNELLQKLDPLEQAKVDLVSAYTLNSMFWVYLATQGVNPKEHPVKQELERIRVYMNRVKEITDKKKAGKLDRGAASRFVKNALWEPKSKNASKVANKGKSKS

Target | log2 fold change [1] | log2 fold change [2] | log2 fold change [3] | log2 fold change [4] | log2 fold change [5] | log2 fold change [6] | log2 fold change [7] | log2 fold change [8] | log2 fold change [9] | log2 fold change [10] | log2 fold change [11] | log2 fold change [12] | log2 fold change [13] | log2 fold change [14] | log2 fold change [15] | log2 fold change [16] | log2 fold change [17] | log2 fold change [18] | log2 fold change [19] | log2 fold change [20]
CSE1L (UniProt P55060) | -0.005 | 0.056 | 0.064 | -0.033 | 0 | 0.052 | 0.012 | -0.044 | 0.028 | -0.04 | 0.001 | -0.028 | 0.033 | -0.011 | -0.144 | -0.145 | -0.029 | -0.027 | -0.008 | -0.02
C1D (UniProt Q13901) | 0.022 | -0.078 | -0.01 | -0.011 | -0.246 | 0.068 | -0.071 | -0.044 | -0.019 | -0.1 | 0.013 | -0.041 | -0.081 | 0.016 | -0.047 | 0.072 | 0.055 | -0.081 | 0.084 | -0.004
CRKL (UniProt P46109) | -0.012 | -0.002 | 0.014 | -0.02 | 0.047 | 0.006 | -0.069 | -0.017 | 0.017 | 0.026 | 0.035 | -0.102 | -1.24 (active) | -0.054 | -0.004 | 0.042 | 0.057 | -0.022 | 0.042 | -0.008
CAB39L (UniProt Q9H9S4) | -0.026 | -0.001 | -0.088 | 0.065 | 0.042 | 0.015 | 0.007 | -0.117 | -0.068 | -0.306 | 0.018 | 0.001 | -0.126 | 0.057 | -0.152 | -0.024 | 0.032 | 0.102 | – | -0.483
CLCN3 isoform 2 (UniProt P51790) | 0.008 | 0.089 | 0.059 | 0.044 | 0.024 | -0.002 | 0.025 | -0.017 | -0.012 | 0.033 | 0.005 | – | -0.008 | 0.026 | -0.043 | -0.049 | -0.066 | -0.043 | -0.012 | 0.051
CRLF3 (UniProt Q8IUI8) | 0.09 | -0.034 | 0.036 | -0.015 | 0.076 | 0.019 | -0.018 | -0.028 | 0.027 | -0.04 | 0 | -0.047 | -0.079 | 0.008 | -0.122 | -0.166 | 0.013 | -0.001 | 0.015 | -0.035
CLSPN (UniProt Q9HAW4) | -0.09 | -0.022 | -0.024 | 0.02 | -0.035 | 0.032 | -0.062 | -0.027 | -0.083 | 0.033 | 0.028 | – | -0.04 | -0.033 | 0.038 | -0.062 | 0.124 | -0.018 | 0.009 | -0.541 (active)
CFAP36 isoform 2 (UniProt Q96G28) | 0.048 | -0.11 | -0.046 | 0.005 | 0.059 | 0.042 | -0.068 | 0.007 | 0.127 | -0.111 | -0.183 | -0.022 | 0.001 | 0.053 | -0.012 | -0.09 | 0.065 | 0.024 | – | 0.103
CHAF1A (UniProt Q13111) | -0.046 | -0.014 | -0.121 | 0.053 | 0.027 | 0.135 | -0.047 | -0.114 | – | – | 0 | -0.143 | -0.118 | 0.056 | 0.067 | -0.066 | 0.08 | -0.028 | -0.042 | –
CNN3 (UniProt Q15417) | 0.013 | 0.158 | 0.064 | -0.088 | 0.054 | 0.056 | – | 0.016 | 0.041 | -0.116 | – | -0.067 | -0.007 | – | -0.138 | -0.17 | – | – | 0.058 | 0.012
CORO2A (UniProt Q92828) | -0.035 | 0.064 | – | -0.011 | -0.001 | 0.127 | 0.138 | -0.042 | 0.034 | 0.031 | – | -0.068 | -0.022 | 0.019 | – | -0.088 | 0.21 | – | 0.008 | 0.01
CDC25B isoform 4 (UniProt P30305) | -0.031 | 0.117 | 0.036 | 0.044 | -0.062 | 0.131 | -0.007 | -0.047 | – | – | 0.068 | 0.037 | -0.302 | 0.079 | -0.049 | 0.021 | -0.02 | 0.007 | 0.155 | –
CDK17 isoform 2 (UniProt Q00537) | 0.086 | 0.008 | 0.059 | -0.075 | -0.123 | -0.081 | – | 0.064 | – | – | 0.101 | 0.003 | 0.258 | – | -0.069 | 0.078 | – | 0.037 | – | –
CLASP2 isoform 3 (UniProt O75122) | 0.014 | 0.136 | 0.066 | 0.032 | 0.081 | -0.013 | -0.01 | 0.006 | -0.063 | 0.041 | -0.047 | – | -0.297 (active) | 0.009 | -0.056 | -0.036 | 0.046 | 0.018 | 0.023 | 0.046
CLPTM1L (UniProt Q96KA5) | 0.011 | 0.04 | -0.029 | 0.063 | 0.032 | 0.018 | -0.002 | -0.037 | -0.022 | 0.017 | 0.051 | – | -0.033 | -0.05 | -0.069 | -0.281 (active) | 0.006 | 0.023 | 0.042 | 0.033
COG2 (UniProt Q14746) | -0.082 | -0.367 | 0.012 | -0.026 | 0.478 | – | -0.223 | -0.137 | 0.257 | -0.065 | -0.232 | – | -0.042 | 0.099 | -0.317 | -0.009 | 0.18 | -0.043 | 0.132 | -0.108
CLUH, A0A494C0R8 | -0.008 | -0.081 | 0.253 | -0.107 | 0.127 | 0.235 | -0.081 | 0.03 | 0.07 | 0.05 | -0.016 | – | 0.508 (active) | -0.125 | -0.231 | -0.257 | 0.199 | -0.044 | -0.058 | 0.046
